# Compounds with a hit are over-represented: about 2.8% of the library has one in this group of screens.
# SENP8 block-1: blocks human SENP8 cleavage of Nedd8 substrate; 0.64% of 360,000 active; inhibition, % at 20 µM; recombinant SENP8, Nedd8 substrate fluorescence; AID 602440; in the data active = inhibition mostly above about 40%, no sharp cut-off; inactive = mostly below about 27%
# HSP90 inh: blocks HSP90-mediated luciferase refolding in reticulocyte lysate; Rabbit reticulocyte lysate, luciferase refolding luminescence, 3 h; inhibition, % at 5.6 µM; 0.91% of 290,000 active; AID 1789;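 active = inhibition above the screen-wide mean plus 3 SD, computed separately per campaign, cut at about 16% in these data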;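 also: inhibitors lower the luminescence because luciferase stays unfolded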
# SENP8 block-2: blocks the human protease SENP8 | Q96LD8 | inhibition, % at 10 µM | purified SENP8, Z-RLRGG-aminoluciferin cleavage, luminescence | 1.2% of 330,000 active; in the data active = inhibition above about 50%
# SENP6 inh: SENP6 protease inhibition; Q9GZR1; Recombinant SENP6 catalytic domain, aminoluciferin luminescence; inhibition, % at 10 µM; 1.8% of 330,000 active;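 active = inhibition above about 50% at the single tested dose, limit read from the data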
# SENP7 block: inhibitors of human SENP7 protease; 1.5% of 330,000 active; Q9BQF6; inhibition, % at 5 µM; recombinant SENP7, Z-RLRGG-aminoluciferin luminescence, 40 min;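 active = inhibition above about 50% at the single test dose, limit read from the data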
# Target sequence (Q9BQF6 706-1050 limits assumed): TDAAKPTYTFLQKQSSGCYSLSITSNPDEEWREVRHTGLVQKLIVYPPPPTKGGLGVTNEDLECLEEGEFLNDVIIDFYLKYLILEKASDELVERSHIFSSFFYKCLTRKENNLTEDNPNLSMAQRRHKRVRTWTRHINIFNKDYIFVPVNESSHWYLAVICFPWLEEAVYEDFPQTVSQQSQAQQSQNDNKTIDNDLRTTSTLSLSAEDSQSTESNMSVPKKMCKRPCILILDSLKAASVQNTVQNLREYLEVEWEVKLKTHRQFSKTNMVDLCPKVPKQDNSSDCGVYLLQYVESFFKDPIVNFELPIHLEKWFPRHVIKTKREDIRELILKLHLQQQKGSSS
# SENP8 confirm: confirmation of human SENP8 protease inhibitors. shares compounds with SENP7 block. Recombinant SENP8, Z-RLRGG-aminoluciferin luminescence, 60 min. inhibition, % at 12.5 µM. 40% of 6,200 active;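 active = mean inhibition across replicates above about 50%, limit read from the data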
# SENP6 conf: human SENP6 inhibition, confirmed. shares compounds with SENP7 block. recombinant SENP6, Z-RLRGG-aminoluciferin luminescence. inhibition, % at 12.5 µM. 58% of 6,200 active. AID 488915
# SENP7 conf: confirmation of human SENP7 protease inhibitors; shares compounds with SENP7 block; recombinant SENP7, Z-RLRGG-aminoluciferin luminescence, 40 min; inhibition, % at 12.5 µM; 69% of 6,200 active; AID 488917
# Casp3 select: selectivity test for SENP inhibitors: human caspase-3 inhibition; purified caspase-3, Z-DEVD-aminoluciferin luminescence, 60 min; 60% of 6,200 active; shares compounds with SENP7 block; inhibition, % at 12.5 µM;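 active = mean inhibition above about 50%, limit read from the data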
# Target sequence (P42574 28-227 limits assumed): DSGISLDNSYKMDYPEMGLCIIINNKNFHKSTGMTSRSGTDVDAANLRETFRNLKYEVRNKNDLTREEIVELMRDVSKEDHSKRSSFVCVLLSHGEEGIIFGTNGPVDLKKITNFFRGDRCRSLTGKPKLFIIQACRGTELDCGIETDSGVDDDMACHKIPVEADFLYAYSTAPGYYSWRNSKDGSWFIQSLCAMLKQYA
# SENP luc ctr: luminescence interference (SENP counter-screen). Pre-incubated SENP8/Z-RLRGG-aminoluciferin, luciferase luminescence interference. shares compounds with SENP7 block. inhibition, % at 12.5 µM. 39% of 6,200 active;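 active = mean inhibition above about 50% when retested at one dose, limit read from the data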
# A number is an active result; - = inactive; . = no result shown.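 The calls were made as follows, unless noted: active = mean inhibition above about 50% in the one-dose retest (limit read from the data); inactive = the rest.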
SMILES,SENP8 block-1,HSP90 inh,SENP8 block-2,SENP6 inh,SENP7 block,SENP8 confirm,SENP6 conf,SENP7 conf,Casp3 select,SENP luc ctr
Oc1ccc(N2Cc3ccccc3C2)cc1,-,-,-,-,-,.,.,.,.,.
CC(C)(CO)NC(=O)CC1C(=O)NCCN1CC(c1ccccc1)c1ccccc1 (stereo unspecified),-,-,-,-,-,.,.,.,.,.
Cc1oncc1C(=O)Nc1ccc2ccccc2c1,-,-,67,88,81,-,65,96,75,77
COc1ccc(CN2C(=O)N(c3ccccc3)C(=O)C2CC(=O)Nc2ccccc2)cc1OC (stereo unspecified),-,-,-,-,-,.,.,.,.,.
Cc1cc(N)n(-c2cc(C)c3ccccc3n2)n1,-,-,73,79,81,-,71,93,79,70
NC(=O)c1cccnc1Sc1ccc(Cl)cc1,-,-,-,-,-,.,.,.,.,.
CNc1oc(/C=C/c2ccccc2)nc1C#N,-,-,-,-,-,.,.,.,.,.
Cc1ccc(N=Nc2c(=O)[nH]n3c(=O)cc(C)[nH]c23)cc1,-,-,54,76,-,-,-,60,61,-
COc1ccc(N(CC(=O)N/N=C/c2ccc(C(=O)O)cc2)S(=O)(=O)c2ccc(NC(C)=O)cc2)cc1,-,-,-,-,-,.,.,.,.,.
COc1ccccc1/C=C1\SC(=S)N(CCC(=O)Nc2ccc(C(=O)O)c(O)c2)C1=O,-,-,64,72,-,77,76,79,-,81
Oc1ccc(/C=N/NC(=S)Nc2cccnc2)cc1,-,-,-,-,-,.,.,.,.,.
CCOC(=O)c1[nH]c(C)c(/C(O)=C2\C(=O)C(=O)N(CCCn3ccnc3)C2c2ccncc2)c1C (stereo unspecified),-,-,-,-,-,.,.,.,.,.
O=[N+]([O-])c1cccc(P(=O)(O)c2cccc([N+](=O)[O-])c2)c1,-,-,-,-,-,.,.,.,.,.
COc1ccc(NC(=O)N(CCO)Cc2cc3c(C)cc(C)cc3[nH]c2=O)cc1,-,-,-,-,-,.,.,.,.,.
Nc1cccnc1Sc1ccc(Cl)cc1,-,-,-,55,-,-,-,-,-,-
CC(=Nc1ccc(O)cc1)c1sc2ccccc2c1O,-,-,75.1,88.9,78.6,79.9,79.9,95.9,68.5,81.3
CCCCCCCCN1C(=O)[C@H](CC(=O)NCC2CCCCC2)C[C@@]2(C(=O)OC)CC(C)(C)CC=C12,-,.,.,.,.,.,.,.,.,.
CCOc1ccc(-n2cc(-c3ccc(OC)c(OC)c3)[nH]c2=S)cc1,-,-,53,73,-,-,-,-,-,-
O=C1N/C(=C\c2ccc(O)cc2)C(=O)c2ccccc21,-,-,94,96,85,93,97,97,84,-
CC(=O)c1sc(N/N=C\c2ccccc2O)nc1C,-,-,56,68,-,-,-,82,-,-
CCCc1ccc(OC(=O)c2ccc(O)cc2Cl)cc1,-,-,65.5,61.2,-,57.5,72.7,89.6,-,-
COc1ccc(/C=C2\CCc3ccccc3C2=O)cc1O,-,-,94.9,99.2,95.0,96.1,99.3,101.1,92.2,94.7
O=C(Nc1ccc(C(=O)N2CCOCC2)cc1)c1cccc(Br)c1,-,-,-,-,-,.,.,.,.,.
CCOc1ccc2nc(NC(=O)c3ccoc3C)sc2c1,-,28,98,96,100,99,100,103,99,81
O=C(O)c1ccc(Cl)c(S(=O)(=O)N2CCC(Cc3ccccc3)CC2)c1,-,-,-,-,-,.,.,.,.,.
SMILES,SENP8 block-1,HSP90 inh,SENP8 block-2,SENP6 inh,SENP7 block,SENP8 confirm,SENP6 conf,SENP7 conf,Casp3 select,SENP luc ctr
Cc1cccc(Nc2nc(NCC3CCCO3)nc(N)c2[N+](=O)[O-])c1 (stereo unspecified),-,-,-,-,-,.,.,.,.,.
C/C(CC(=O)Nc1cccc(Cl)c1C)=N\NC(=O)C(=O)NCC(C)C,-,-,-,-,-,.,.,.,.,.
Cc1ccc(NC(=O)CCc2c(C)nn(-c3ccc(N4CCCCC4)nn3)c2C)cc1F,-,-,-,56,-,61,53,77,-,-
COc1cccc(NC(=O)Nc2ccc3c(c2)nc(C)n3C)c1,-,-,78,91,90,86,85,98,94,86
O=C(CN1CCCCCC1)Nc1ccc([N+](=O)[O-])cc1Cl,-,-,-,-,-,.,.,.,.,.
CCOc1ccc(C(=O)Nc2cc(C)on2)cc1,-,-,-,-,54,-,-,57,74,-
C[C@H]1O[C@@H](O[C@H]2CC[C@@]3(C)C(CC[C@]4(C)C3C=C[C@]35OC[C@@]6(CCC(C)(C)C[C@H]63)[C@@H](O)C[C@]54C)[C@]2(C)CO)[C@H](O)[C@@H](O[C@@H]2O[C@H](CO)[C@@H](O)[C@H](O)[C@H]2O)[C@H]1O (stereo partly specified),-,.,-,-,-,.,.,.,.,.
CC(C)c1nnc(NC(=O)c2sc3ccccc3c2Cl)s1,-,-,-,-,-,.,.,.,.,.
CCOC(=O)Cc1csc(NC(=O)CSc2ncnc3c2cnn3-c2ccc(OC)cc2)n1,-,-,71,75,52,-,69,59,84,-
CCN(CC)c1ccc(N)cc1,-,.,-,-,-,.,.,.,.,.
Cc1nc2ccc(C(=O)OCc3ccccc3Br)cc2nc1C,-,-,-,67,56,-,-,-,-,-
NC(=O)c1ccc(NC(=O)CS(=O)(=O)c2cn(CC(=O)N3CCCCC3)c3ccccc23)cc1,-,-,-,-,-,.,.,.,.,.
Cc1cc(C)n(-c2ccc(C(=O)Nc3sccc3C(N)=O)cc2)n1,-,-,-,75,63,64,64,82,58,-
CCCOc1ccc(C(CC(=O)O)NC(=O)C23CC4CC(CC(C4)C2)C3)cc1 (stereo unspecified),-,-,-,-,-,.,.,.,.,.
COc1ccc(/C=N/NC(=O)C(=O)N2CCCC2)cc1,-,-,-,-,-,.,.,.,.,.
CN(C)c1ccc(NC(=O)CSCc2nc3c(nnn3Cc3ccc(F)cc3)c(=O)[nH]2)cc1,-,-,-,-,-,.,.,.,.,.
O=C(N/N=C/c1ccc(O)cc1)c1cccc(N/N=C/c2ccc(O)cc2)c1,-,-,-,52,-,-,-,-,-,-
Cc1cc(C)c(C)c(N=Nc2nc3ccccc3n2C)c1C,-,-,-,-,-,.,.,.,.,.
c1ccc(OCCSc2nc3ccccc3o2)cc1,-,-,-,-,-,.,.,.,.,.
COC1CC(C)C(OC)c2cc(O)cc(c2O)NC(=O)C(C)=CC=CC(C)C(OC(N)=O)C(C)=CC(C)C1OC (stereo unspecified),-,.,.,.,.,.,.,.,.,.
Nc1c2c(nc3sc4c(c13)CCCC4)-c1ccccc1CC2,-,-,92,92,90,-,93,96,82,-
O=C(Nc1nc2c(F)cccc2s1)c1ccco1,-,-,74.2,80.8,76.1,80.2,76.6,93.8,84.0,-
CN(C(=O)c1ccc(NC(=O)Cc2ccccc2)cc1)c1ccccc1,-,-,-,54,61,-,-,74,65,59
N#C/C(=N\Nc1cccc(Cl)c1)C(=O)c1ccccc1,-,-,69,87,-,-,74,76,-,72
